# Data reported in article PMC7862700, “An all-to-all approach to the identification of sequence-specific readers for epigenetic DNA modifications on cytosine”.
# Key:
# Assay in all cases: DAPPL (digital affinity profiling via proximity ligation, sequencing); 10 mM Tris-HCl pH 7.5, 50 mM NaCl, 1 mM DTT, 4% glycerol, room temperature, 30 min; GST-TFs on glutathione beads, 16-mer random dsDNA library, 0.1% formaldehyde crosslink after washing; high values mean tight binding
# [1] = molecular target: T1, FEV (Homo sapiens, UniProt Q99581 1-238); details: protein: recombinant; tags: N-terminal GST; dsDNA, one strand shown
# T1 sequence: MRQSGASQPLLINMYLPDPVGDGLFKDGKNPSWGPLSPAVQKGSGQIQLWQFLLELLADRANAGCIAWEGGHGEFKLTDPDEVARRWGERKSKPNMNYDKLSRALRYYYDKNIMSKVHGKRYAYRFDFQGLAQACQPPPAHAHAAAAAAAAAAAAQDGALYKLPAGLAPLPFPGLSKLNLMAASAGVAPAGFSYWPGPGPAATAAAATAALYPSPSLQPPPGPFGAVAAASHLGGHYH
# How it was run: (§1)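 In yeast, human transcription factors were expressed with a GST fusion, then pulled down on glutathione beads and given DNA barcodes. Pooled with a tag-only sample, they were exposed to 200 nmole of a 16-mer random double-stranded DNA library (Tris/NaCl/DTT/glycerol buffer, room temperature, 30 min), washed, crosslinked with 0.1% formaldehyde, proximity-ligated using BsaI/T4 ligase for 1 h at 37 °C, PCR-amplified and read on an Illumina NextSeq500. Each hexamer's frequency of reads for a factor, divided by the matching frequency for the tag-only sample, gives the binding signal.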
# [2] = molecular target: ETV5 (Homo sapiens, UniProt P41161 1-510); details: protein: recombinant; tags: N-terminal GST; dsDNA, one strand shown
# ETV5, sequence (P41161 whole entry): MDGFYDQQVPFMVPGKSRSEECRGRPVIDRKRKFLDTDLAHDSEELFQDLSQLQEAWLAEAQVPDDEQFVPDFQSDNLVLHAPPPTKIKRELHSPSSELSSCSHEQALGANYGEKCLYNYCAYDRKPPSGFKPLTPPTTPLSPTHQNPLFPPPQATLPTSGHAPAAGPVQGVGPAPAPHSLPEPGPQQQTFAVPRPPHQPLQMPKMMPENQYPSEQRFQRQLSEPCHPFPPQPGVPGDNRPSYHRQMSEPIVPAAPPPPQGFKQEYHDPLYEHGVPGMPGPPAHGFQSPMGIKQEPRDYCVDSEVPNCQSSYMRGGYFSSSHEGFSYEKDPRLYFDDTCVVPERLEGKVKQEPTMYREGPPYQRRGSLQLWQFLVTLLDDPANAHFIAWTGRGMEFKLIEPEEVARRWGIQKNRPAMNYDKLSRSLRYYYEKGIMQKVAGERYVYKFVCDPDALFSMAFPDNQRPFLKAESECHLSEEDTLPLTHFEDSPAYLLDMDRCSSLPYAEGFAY
# How it was run: as §1
# [3] = molecular target: HSF1 (Homo sapiens, UniProt Q00613 1-529); details: protein: recombinant; tags: N-terminal GST; chain copies: 3; dsDNA, one strand shown
# HSF1, sequence (Q00613 whole entry): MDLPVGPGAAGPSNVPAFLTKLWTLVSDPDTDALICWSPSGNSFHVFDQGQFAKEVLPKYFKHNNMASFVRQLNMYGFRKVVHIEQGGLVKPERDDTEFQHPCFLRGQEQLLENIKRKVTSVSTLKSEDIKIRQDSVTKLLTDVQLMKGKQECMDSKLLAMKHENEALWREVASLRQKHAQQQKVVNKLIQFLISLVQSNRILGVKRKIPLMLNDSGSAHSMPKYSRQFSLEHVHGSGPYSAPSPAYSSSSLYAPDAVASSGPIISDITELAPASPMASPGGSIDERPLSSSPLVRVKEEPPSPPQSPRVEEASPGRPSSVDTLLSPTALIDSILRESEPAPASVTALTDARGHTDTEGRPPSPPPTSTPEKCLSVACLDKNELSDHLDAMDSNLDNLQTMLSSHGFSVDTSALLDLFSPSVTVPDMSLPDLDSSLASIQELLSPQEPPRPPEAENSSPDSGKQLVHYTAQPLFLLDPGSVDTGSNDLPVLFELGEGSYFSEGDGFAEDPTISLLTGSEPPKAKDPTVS
# How it was run: as §1
# [4] = molecular target: T2, SPIC (Homo sapiens, UniProt Q8N5J4 1-248); details: protein: recombinant; tags: N-terminal GST; dsDNA, one strand shown
# T2 sequence: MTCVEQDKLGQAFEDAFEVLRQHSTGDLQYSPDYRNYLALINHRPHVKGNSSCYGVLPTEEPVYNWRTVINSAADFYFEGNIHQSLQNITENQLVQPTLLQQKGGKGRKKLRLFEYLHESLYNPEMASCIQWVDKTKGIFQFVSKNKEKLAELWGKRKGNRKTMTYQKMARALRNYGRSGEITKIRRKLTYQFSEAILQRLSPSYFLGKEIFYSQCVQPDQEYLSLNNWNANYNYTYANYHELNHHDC
# How it was run: as §1
# [5] = molecular target: ELF4 (Homo sapiens, UniProt Q99607 1-663); details: protein: recombinant; tags: N-terminal GST; dsDNA, one strand shown
# ELF4, sequence (Q99607 whole entry): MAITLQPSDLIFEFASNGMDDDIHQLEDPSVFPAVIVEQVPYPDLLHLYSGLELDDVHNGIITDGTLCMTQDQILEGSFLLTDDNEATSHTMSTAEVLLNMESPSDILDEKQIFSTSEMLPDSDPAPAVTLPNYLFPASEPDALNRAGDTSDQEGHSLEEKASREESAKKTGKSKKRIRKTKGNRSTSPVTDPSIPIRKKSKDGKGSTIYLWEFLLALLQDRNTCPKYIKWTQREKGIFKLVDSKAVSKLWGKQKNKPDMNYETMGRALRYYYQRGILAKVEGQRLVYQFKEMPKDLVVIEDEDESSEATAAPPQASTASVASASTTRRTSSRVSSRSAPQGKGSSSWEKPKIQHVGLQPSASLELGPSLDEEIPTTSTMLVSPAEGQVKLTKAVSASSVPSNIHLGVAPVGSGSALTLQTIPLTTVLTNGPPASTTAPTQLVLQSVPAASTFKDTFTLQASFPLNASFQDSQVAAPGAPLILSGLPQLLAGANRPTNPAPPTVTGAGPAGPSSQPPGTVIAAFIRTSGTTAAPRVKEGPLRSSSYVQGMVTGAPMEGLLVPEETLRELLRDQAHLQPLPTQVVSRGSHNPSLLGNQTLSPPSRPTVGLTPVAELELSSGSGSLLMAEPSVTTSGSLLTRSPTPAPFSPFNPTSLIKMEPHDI
# How it was run: as §1
# [6] = molecular target: T3, ELK4 (Homo sapiens, UniProt P28324-2 1-405); details: protein: recombinant; tags: N-terminal GST; dsDNA, one strand shown
# T3 sequence: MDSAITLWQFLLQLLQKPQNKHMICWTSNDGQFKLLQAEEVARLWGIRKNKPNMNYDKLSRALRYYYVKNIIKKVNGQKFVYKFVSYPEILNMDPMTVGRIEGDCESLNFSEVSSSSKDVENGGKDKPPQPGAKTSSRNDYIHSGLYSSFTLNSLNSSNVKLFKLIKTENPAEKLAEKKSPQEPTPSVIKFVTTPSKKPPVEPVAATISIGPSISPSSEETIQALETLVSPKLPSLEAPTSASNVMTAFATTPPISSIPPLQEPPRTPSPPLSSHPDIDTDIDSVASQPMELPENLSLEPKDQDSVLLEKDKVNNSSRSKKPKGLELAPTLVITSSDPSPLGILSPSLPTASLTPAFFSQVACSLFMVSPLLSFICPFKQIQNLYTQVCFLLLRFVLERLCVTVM
# How it was run: as §1
# [7] = molecular target: T4, ETV2 (Homo sapiens, UniProt O00321 1-342); details: protein: recombinant; tags: N-terminal GST; dsDNA, one strand shown
# T4 sequence: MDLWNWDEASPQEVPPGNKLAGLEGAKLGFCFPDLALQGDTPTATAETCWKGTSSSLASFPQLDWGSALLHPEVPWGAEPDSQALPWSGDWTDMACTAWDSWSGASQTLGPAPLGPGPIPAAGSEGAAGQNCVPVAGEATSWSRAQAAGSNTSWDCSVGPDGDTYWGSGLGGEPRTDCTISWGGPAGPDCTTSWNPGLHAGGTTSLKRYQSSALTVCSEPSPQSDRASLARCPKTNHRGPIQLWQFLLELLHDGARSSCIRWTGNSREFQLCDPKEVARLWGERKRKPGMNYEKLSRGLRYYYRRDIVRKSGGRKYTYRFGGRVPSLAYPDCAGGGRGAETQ
# How it was run: as §1
# [8] = molecular target: T5, ELF3 (Homo sapiens, UniProt P78545 1-371); details: protein: recombinant; tags: N-terminal GST; dsDNA, one strand shown
# T5 sequence: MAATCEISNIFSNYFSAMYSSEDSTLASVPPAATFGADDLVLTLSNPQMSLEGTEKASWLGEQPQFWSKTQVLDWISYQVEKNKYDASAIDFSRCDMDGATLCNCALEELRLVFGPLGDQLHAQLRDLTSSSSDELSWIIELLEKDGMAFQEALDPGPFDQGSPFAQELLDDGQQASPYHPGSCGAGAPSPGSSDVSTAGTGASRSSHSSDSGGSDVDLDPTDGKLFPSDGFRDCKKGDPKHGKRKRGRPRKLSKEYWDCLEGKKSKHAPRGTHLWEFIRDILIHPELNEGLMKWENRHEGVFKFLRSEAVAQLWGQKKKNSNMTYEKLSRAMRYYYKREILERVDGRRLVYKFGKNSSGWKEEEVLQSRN
# How it was run: as §1
# [9] = molecular target: CRX (Homo sapiens, UniProt O43186 1-299); details: protein: recombinant; tags: N-terminal GST; dsDNA, one strand shown
# CRX, sequence (O43186 whole entry): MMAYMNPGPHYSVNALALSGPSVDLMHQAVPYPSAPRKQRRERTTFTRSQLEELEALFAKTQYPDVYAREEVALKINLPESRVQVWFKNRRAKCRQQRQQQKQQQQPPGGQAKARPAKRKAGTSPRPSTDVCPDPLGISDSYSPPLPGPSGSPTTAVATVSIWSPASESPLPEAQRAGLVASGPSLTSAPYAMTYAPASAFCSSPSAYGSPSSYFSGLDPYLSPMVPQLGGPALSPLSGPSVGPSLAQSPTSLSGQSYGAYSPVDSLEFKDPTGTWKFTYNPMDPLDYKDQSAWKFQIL
# How it was run: as §1
# [10] = molecular target: ETV1 (Homo sapiens, UniProt P50549 1-477); details: protein: recombinant; tags: N-terminal GST; dsDNA, one strand shown
# ETV1, sequence (P50549 whole entry): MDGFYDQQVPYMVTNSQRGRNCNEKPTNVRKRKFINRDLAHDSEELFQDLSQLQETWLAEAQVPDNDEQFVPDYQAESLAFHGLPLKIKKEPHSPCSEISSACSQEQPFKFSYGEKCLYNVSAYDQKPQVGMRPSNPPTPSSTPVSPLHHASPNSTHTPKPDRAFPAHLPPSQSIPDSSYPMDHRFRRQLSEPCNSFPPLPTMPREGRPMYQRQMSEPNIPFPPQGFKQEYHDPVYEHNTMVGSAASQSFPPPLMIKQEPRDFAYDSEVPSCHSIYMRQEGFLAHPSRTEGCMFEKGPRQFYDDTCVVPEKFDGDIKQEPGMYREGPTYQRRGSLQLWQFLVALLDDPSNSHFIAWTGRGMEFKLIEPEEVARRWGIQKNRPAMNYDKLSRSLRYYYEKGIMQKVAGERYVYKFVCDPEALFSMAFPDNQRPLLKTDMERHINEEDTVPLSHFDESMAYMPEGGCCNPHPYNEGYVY
# How it was run: as §1
# [11] = molecular target: T6, ERF (Homo sapiens, UniProt P50548 1-548); details: protein: recombinant; tags: N-terminal GST; dsDNA, one strand shown
# T6 sequence: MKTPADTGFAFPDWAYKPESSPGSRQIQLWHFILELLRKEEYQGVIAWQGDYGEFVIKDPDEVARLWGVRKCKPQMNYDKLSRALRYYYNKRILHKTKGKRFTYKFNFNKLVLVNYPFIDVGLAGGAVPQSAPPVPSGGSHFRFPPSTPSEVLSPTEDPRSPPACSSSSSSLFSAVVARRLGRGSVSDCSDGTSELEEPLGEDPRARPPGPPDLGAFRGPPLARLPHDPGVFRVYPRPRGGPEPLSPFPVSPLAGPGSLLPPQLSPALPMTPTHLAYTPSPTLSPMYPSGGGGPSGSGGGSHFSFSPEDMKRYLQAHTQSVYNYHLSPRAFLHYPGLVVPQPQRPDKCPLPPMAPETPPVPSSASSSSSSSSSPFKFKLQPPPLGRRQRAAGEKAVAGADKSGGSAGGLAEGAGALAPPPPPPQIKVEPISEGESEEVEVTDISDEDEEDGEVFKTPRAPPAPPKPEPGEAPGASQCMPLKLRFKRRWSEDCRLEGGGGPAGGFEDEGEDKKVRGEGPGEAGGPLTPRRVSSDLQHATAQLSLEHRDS
# How it was run: as §1
# [12] = molecular target: T7, ETV3L (Homo sapiens, UniProt Q6ZN32 1-361); details: protein: recombinant; tags: N-terminal GST; dsDNA, one strand shown
# T7 sequence: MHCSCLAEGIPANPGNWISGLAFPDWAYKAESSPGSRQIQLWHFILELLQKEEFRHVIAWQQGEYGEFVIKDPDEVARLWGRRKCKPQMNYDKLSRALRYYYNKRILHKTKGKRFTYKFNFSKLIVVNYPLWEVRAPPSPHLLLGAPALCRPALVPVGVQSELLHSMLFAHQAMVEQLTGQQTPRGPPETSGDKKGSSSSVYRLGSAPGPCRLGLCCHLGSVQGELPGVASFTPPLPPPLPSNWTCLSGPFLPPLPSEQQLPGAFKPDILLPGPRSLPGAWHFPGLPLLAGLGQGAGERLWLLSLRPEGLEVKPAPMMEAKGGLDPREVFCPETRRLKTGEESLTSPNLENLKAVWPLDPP
# How it was run: as §1
# [13] = molecular target: T8, ETS2 (Homo sapiens, UniProt P15036 1-469); details: protein: recombinant; tags: N-terminal GST; dsDNA, one strand shown
# T8 sequence: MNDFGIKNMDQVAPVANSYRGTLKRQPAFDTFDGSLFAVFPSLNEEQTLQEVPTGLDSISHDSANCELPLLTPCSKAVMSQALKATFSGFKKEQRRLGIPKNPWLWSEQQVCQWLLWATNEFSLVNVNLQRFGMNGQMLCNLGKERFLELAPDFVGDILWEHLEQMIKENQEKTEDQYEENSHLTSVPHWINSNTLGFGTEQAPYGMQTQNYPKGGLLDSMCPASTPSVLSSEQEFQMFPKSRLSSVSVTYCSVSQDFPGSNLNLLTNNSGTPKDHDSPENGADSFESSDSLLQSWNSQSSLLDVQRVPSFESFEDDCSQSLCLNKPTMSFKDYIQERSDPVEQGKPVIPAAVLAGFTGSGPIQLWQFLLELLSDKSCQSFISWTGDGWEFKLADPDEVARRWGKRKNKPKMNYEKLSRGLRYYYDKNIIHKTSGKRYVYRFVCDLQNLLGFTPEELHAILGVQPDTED
# How it was run: as §1
# [14] = molecular target: T9, SPDEF (Homo sapiens, UniProt O95238 1-335); details: protein: recombinant; tags: N-terminal GST; dsDNA, one strand shown
# T9 sequence: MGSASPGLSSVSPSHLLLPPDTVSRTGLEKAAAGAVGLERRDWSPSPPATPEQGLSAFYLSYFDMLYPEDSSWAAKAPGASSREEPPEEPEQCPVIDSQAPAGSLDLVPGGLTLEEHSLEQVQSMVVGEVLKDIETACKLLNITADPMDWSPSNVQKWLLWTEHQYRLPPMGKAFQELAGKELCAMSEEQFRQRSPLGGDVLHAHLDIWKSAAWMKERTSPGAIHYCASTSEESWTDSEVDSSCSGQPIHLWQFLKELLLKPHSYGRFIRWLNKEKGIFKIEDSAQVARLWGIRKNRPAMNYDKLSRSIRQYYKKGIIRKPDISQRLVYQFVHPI
# How it was run: as §1
# [15] = molecular target: T10, ETV7 (Homo sapiens, UniProt Q9Y603 1-341); details: protein: recombinant; tags: N-terminal GST; dsDNA, one strand shown
# T10 sequence: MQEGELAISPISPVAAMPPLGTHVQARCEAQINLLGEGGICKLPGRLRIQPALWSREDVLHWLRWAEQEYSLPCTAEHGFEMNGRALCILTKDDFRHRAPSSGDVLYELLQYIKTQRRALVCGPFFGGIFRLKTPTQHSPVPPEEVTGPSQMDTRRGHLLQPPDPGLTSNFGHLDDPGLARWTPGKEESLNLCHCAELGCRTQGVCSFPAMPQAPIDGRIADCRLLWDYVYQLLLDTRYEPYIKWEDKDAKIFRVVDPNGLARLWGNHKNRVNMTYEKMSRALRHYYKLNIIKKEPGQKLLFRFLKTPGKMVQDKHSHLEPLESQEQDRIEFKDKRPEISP
# How it was run: as §1
# [16] = molecular target: T11, ELF5 (Homo sapiens, UniProt Q9UKW6-2 1-255); details: protein: recombinant; tags: N-terminal GST; dsDNA, one strand shown
# T11 sequence: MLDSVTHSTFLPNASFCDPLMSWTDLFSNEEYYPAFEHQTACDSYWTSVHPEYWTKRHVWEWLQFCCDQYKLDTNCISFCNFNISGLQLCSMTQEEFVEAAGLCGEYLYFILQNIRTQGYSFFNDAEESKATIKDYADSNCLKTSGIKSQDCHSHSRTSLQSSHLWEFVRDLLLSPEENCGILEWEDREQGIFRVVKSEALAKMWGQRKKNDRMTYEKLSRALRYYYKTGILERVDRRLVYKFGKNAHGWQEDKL
# How it was run: as §1
# [17] = molecular target: T12, ETV3 (Homo sapiens, UniProt P41162-2 1-143); details: protein: recombinant; tags: N-terminal GST; dsDNA, one strand shown
# T12 sequence: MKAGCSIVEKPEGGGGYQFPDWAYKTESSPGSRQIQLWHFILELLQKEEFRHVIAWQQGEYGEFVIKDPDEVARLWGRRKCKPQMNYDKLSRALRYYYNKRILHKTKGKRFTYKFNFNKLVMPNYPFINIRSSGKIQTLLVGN
# How it was run: as §1
# [18] = molecular target: ETV6 (Homo sapiens, UniProt P41212 1-452); details: protein: recombinant; tags: N-terminal GST; dsDNA, one strand shown
# ETV6, sequence (P41212 whole entry): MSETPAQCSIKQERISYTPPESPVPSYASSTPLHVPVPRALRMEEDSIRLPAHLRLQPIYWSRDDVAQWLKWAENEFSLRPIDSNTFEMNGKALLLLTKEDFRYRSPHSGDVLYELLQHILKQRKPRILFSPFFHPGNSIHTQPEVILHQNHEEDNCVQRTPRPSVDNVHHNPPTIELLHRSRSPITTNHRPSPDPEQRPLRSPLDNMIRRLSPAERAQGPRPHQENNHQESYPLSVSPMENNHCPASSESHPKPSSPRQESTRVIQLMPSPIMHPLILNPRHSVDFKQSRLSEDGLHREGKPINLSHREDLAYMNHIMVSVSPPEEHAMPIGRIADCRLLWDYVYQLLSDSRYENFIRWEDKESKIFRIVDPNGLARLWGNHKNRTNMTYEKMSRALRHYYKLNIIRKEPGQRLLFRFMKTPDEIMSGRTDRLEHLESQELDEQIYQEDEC
# How it was run: as §1
sequence,measurement,setting,value
TCGCTA,binding signal,[1],"1.08 fold enrichment (6-mer frequency, TF over GST control)"
same,binding signal,[2],"1.07 fold enrichment (6-mer frequency, TF over GST control)"
same,binding signal,[3],"1.15 fold enrichment (6-mer frequency, TF over GST control)"
same,binding signal,[4],"1.06 fold enrichment (6-mer frequency, TF over GST control)"
same,binding signal,[5],"1.11 fold enrichment (6-mer frequency, TF over GST control)"
same,binding signal,[6],"1.16 fold enrichment (6-mer frequency, TF over GST control)"
same,binding signal,[7],"1.24 fold enrichment (6-mer frequency, TF over GST control)"
same,binding signal,[8],"1.03 fold enrichment (6-mer frequency, TF over GST control)"
same,binding signal,[9],"1.12 fold enrichment (6-mer frequency, TF over GST control)"
same,binding signal,[10],"1.08 fold enrichment (6-mer frequency, TF over GST control)"
same,binding signal,[11],"1.16 fold enrichment (6-mer frequency, TF over GST control)"
same,binding signal,[12],"1.09 fold enrichment (6-mer frequency, TF over GST control)"
same,binding signal,[13],"1.06 fold enrichment (6-mer frequency, TF over GST control)"
same,binding signal,[14],"1.03 fold enrichment (6-mer frequency, TF over GST control)"
same,binding signal,[15],"1.12 fold enrichment (6-mer frequency, TF over GST control)"
same,binding signal,[16],"1.06 fold enrichment (6-mer frequency, TF over GST control)"
same,binding signal,[17],"1.01 fold enrichment (6-mer frequency, TF over GST control)"
same,binding signal,[18],"1.04 fold enrichment (6-mer frequency, TF over GST control)"
